# System: PXR:RXRa (NR concentration 270 nM, RXRa partner concentration 90 nM)
# Test: PBM binding z-score (relative to random genomic background probes); higher = stronger binding; sequences stand for … in GC…GCGATTGACAGCGTAGAATGAAGG
# Method in brief: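 Ligand-free nuclear receptor dimers were bound for 1 h to custom Agilent 4×180K protein-binding microarrays. Detection used antibodies against each partner (one per run). Binding z-scores rest on regression-normalized fluorescence, with random background probes as the reference.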
row,Sequence,PBM binding z-score
1,CCTACTGGGCCATTCAGAGGTCAGTGATCATATG,2.28
2,CCTCGGAGGACAACAGGAGGTTAGAGCTGCCAGA,-0.222
3,TGAATCAGGTTAAAGATCAGGGAACGTGGCGTCG,0.343
4,CGTCCATGGTCAGCAGGTCAGTGAAAGCGACGTG,0.159
5,GCGACTGGGGCCAAGCAGGTTACCATAAGGTTGG,-0.00892
6,CTGGAAAGGTCGGTTGAGGTGAGTATACGGATAA,3.21
7,TCATATAGGTAAAGGTCAAAGTCGAACGATATGA,5.54
8,ACAGACAGGTGATGGAGGTAACTCAGGCTATCAT,-0.304
9,TTACCAAGGTGAGCTGAGGACGTTGATCCAACTC,2.25
10,TCTAGTTGGTCAAAGGTCACACACTCGAAATGCG,6.12
11,ACTAGCAGGCCAAGGGTAACTCAAGATTAGTCCG,-0.287
12,CGTCCCAGGTCAAAGGTCAGTGAAGAGATGACGG,6.8
13,GCGACTAGGGCAAAGCAGGTTACCATAAGGTTGG,0.293
14,ATCTCTAGGCAACCAAGTTCAGTGAATGCCGAAC,1.68
15,GCATATAGGAAATACAAGGTGAAAGTCCGATTGT,0.166
16,ATCTCTAGGTAACCAAGTTCAGTTAATGCCGAAC,2.19
17,GCGACTGGGGCAAAGCAGGGTACCATAAGGTTGG,-0.102
18,CTACCAAGGTGAACAAGGTTGTTGATTACTATTC,1.04
19,CCTGCTAGGTCAATTGTCAGCTAAAGCAGCTCGC,0.762
20,GCTCGGAGGACAAGGTCATAGCTTTGTCCGTAGA,3.46
21,ACTCGGAGGAAAAAGGTCAGAGCTACGCCAGTGA,2.65
22,TCTCGGAGGACACGAAGGTCAGAGCGTTCCAGAG,1.87
